Reference: PubChem BioAssay (NCI)
The panel holds about 83,000 compounds, 20% with a hit somewhere; the sample as a whole holds those more often.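 Testing used 96-well plates and a 48-hour single-concentration exposure. Example: -40 means 40% of the starting cells died.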 Values without a mark were called inactive. Activity calls are given as the source filed them. The calls were made as follows: active = growth percent below 10; inactive = the rest.

Experiments:
Test in all cases: NCI-60 one-dose screen, 48 h (100 = growth as untreated, 0 = no growth, -100 = all killed)
Conditions in all cases: 10 µM unless noted
[1] = tested on: HCT-15 colon
[2] = tested on: HT29 colon
[3] = tested on: SNB-75 CNS
[4] = tested on: SNB-19 CNS
[5] = tested on: U251 CNS
[6] = tested on: PC-3 prostate
[7] = tested on: UACC-62 melanoma
[8] = tested on: LOX IMVI melanoma
[9] = tested on: SK-MEL-28 melanoma
[10] = tested on: SK-MEL-5 melanoma

SMILES	growth [1]	growth [2]	growth [3]	growth [4]	growth [5]	growth [6]	growth [7]	growth [8]	growth [9] [%]	growth [10]
C/C(=C\c1ccn(-c2ccc(N)cc2C(F)(F)F)n1)[C@@H]1C[C@@H]2O[C@]2(C)CCC[C@H](C)[C@H](O)[C@@H](C)C(=O)C(C)(C)[C@@H](O)CC(=O)O1	14%	10.5%	-7.43% (active)	21.5%	13.3%	15.4%	27.7%	26.4%	63.2	–
Cn1cc(-c2csc(-c3cn(CCN4CCOCC4)c4ccccc34)n2)c2cccnc21	46.5%	70.4%	74.5%	84.4%	67.3%	20.5%	–	–	78.2	17.6%
CC[C@]12C=CCN3CC[C@@]4(c5ccc(OC)cc5N(C)[C@H]4[C@@](O)(C(=O)OC)[C@@H]1OC(=O)CCCC[P+](c1ccccc1)(c1ccccc1)c1ccccc1)[C@@H]32	99.3%	2.65% (active)	-12.8% (active)	12.7%	10.9%	–	-6.54% (active)	18.5%	12.5	-72.9% (active)
CCCc1cc(O)c2c3c(c(=O)oc2c1)CN(C)CC3	23.2%	10.8%	-8.41% (active)	44.4%	16.7%	–	37.8%	30.9%	56.4	42.3%
CC[C@H](C)[C@H](NC(=O)NC(C)(C)C)C(=O)N(C)[C@H](C[C@@H](OC(C)=O)c1nc(C(=O)N[C@@H](Cc2ccccc2)C[C@H](C)C(=O)OC)cs1)C(C)C	9.49% (active)	5.85% (active)	34.1%	47.6%	11.5%	11.3%	–	16%	53.2	-44.4% (active)
NC(N)=N/N=C\c1c[nH]c2ccc(Br)cc12	105%	92.3%	72.6%	67.1%	–	72.2%	101%	93.7%	100	67.6%
O=[N+]([O-])c1ccc(OP(=O)(CCl)N(CCCl)CCCl)cc1 (centres undefined)	90.3%	86.8%	77.7%	111%	96.1%	–	104%	98.4%	106	107%
CCn1c2ccccc2c2cc(C(=O)c3ccc(C)c4ccccc34)ccc21	15.7%	-7.41% (active)	51%	20.7%	10.3%	18.7%	1.49% (active)	1.21% (active)	17.9	–
Nc1cc2nc3ccccc3nc2cc1N	88.5%	105%	85.5%	85.6%	77.2%	79.3%	–	80.8%	129	87%
O=C(CC1(O)C(=O)Nc2ccc(Cl)cc21)c1ccc(C(=O)NCC2CCC3(CC2)OOC2(CCCCC2)OO3)cc1 (centres undefined)	49.1%	15.1%	-3.77% (active)	30.3%	-54.2% (active)	-34.2% (active)	50.7%	32.3%	69.2	–
CCC1CC(O)c2c(O)c3c(c(O)c2C1O)C(=O)c1cccc(O)c1C3=O (centres undefined) (tested in a mixture with another compound)	-20.2% (active)	-24.6% (active)	-93.5% (active)	-16.4% (active)	-12.2% (active)	-33.4% (active)	-71.7% (active)	-28.1% (active)	–	–
CC1(C)N=C(N)N=C(N)N1c1ccc(CCC(=O)Nc2ccc(S(=O)(=O)F)cc2)c(Cl)c1	48%	15.5%	59.4%	42%	35%	–	16.9%	15.3%	50.4	22.2%
COC(=O)[C@@H](NC(=O)c1cn(CCC2CCCCC2)c2ccccc12)C(C)(C)C	59.9%	69%	71.2%	97.5%	72.6%	49.7%	38.1%	54.2%	85.8	–
COC(=O)[C@@H](C)C[C@H](Cc1ccccc1)NC(=O)c1nc([C@@H](C[C@H](C(C)C)N(C)C(=O)[C@@H](NC(=O)[C@H]2CCCCN2C)C(C)C)OC(C)=O)sc1C(C)C	5.69% (active)	1.52% (active)	-0.49% (active)	27.7%	–	21.2%	29.4%	9.2% (active)	49.1	-57.3% (active)
